From PubChem
Shiga inhibitor – blocks Shiga toxin action in Vero cells; Vero cells, Shiga toxin protein synthesis inhibition reporter; inhibition, % at 38.7 µM; hit rate 9.2% among 290,000; in the data active means inhibition mostly above about 28%, no sharp cut-off; inactive means mostly below about 43%; further: 0% is about no effect
AMA1 RON2 block – inhibitors of Plasmodium falciparum AMA1-RON2 interaction | AlphaScreen AMA1-biotinylated RON2 peptide binding | Potency, µM (top dose mostly 58.2 µM), inactives show at the top dose activity change, negative = inhibition, actives largely listed as inhibitors | hit rate 0.2% among 360,000 | AID 720542;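 further: potency means the concentration at half of the fitted maximal effect; 0% = vehicle wells and -100% = peptide control; nearly all actives have a fitted effect of over 45% in size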
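AMA1 (3D7) with his tag at 25 nM final met compounds first, then biotinylated RON2 peptide at 25 nM; detection used donor plus acceptor beads, 10 µg/mL apiece, read by AlphaScreen after 30 min at room temperature.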
CHX counter – affects cycloheximide protein synthesis inhibition readout, counter-screen; cell reporter, cycloheximide protein synthesis inhibition counterscreen; max response, %; hit rate 12% among 300,000; AID 2314; in the data active means max response mostly above about 13%, no sharp cut-off; inactive means mostly below about 14%; further: read at 38.3 µM for the half of the compounds with a filed dose; 0% is about no effect
SARS PLP yeast – blocks SARS-CoV papain-like protease in a yeast assay; Potency, µM (series often up to 32.9 µM), inactives show top-dose activity, positive = growth rescue, actives largely listed as activators; S. cerevisiae expressing SARS-CoV PLpro, growth rescue; hit rate 0.19% among 330,000; calls by dose curve; further: potency means the concentration at half of the fitted maximal effect; 0% is about no effect; nearly all actives have a fitted effect of over 55% in size
AmpC inh detg – AmpC beta-lactamase inhibition with detergent present; Potency, µM (titrated, usually from 114 µM), for the others: at the highest dose activity change, negative = inhibition, actives largely listed as inhibitors; P00811; AmpC hydrolysis of nitrocefin, absorbance 480 nm, 0.01% Triton; AID 485294; hit rate 0.041% among 370,000;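 further: potency means the concentration at half of the fitted maximal effect; 0% = no-compound wells and -100% = no-enzyme wells; nearly all actives have a fitted effect of over 25% in size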
Target sequence (P00811 whole entry, looked up): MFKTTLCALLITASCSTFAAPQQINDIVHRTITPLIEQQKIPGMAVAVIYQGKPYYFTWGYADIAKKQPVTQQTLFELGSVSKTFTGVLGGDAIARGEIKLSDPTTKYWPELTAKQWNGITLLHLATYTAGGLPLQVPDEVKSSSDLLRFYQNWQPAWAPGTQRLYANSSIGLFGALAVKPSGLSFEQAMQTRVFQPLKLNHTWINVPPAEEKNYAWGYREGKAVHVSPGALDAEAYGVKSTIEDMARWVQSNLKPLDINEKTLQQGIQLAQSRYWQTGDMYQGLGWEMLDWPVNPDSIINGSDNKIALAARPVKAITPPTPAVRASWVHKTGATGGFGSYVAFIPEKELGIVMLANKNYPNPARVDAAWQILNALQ
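20 mM phosphate pH 7.0 + 0.01% (detergent screen) or 0.0001% Triton X-100; 5.3 nM AmpC reagent; cpd preinc 15 min RT; nitrocefin (800 uM stock) to start; A480 q20 s × 4 min; Activity was normalised to no-enzyme and no-compound control wells.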
AmpC inh no detg – inhibitors of E. coli AmpC beta-lactamase without detergent; AmpC nitrocefin hydrolysis, absorbance 480 nm, 0.0001% Triton; Potency, µM (series often up to 57.1 µM), for the others: at the top dose activity change, negative = inhibition, most hits filed as inhibitors; hit rate 0.52% among 330,000; P00811;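 further: potency means the concentration at half of the fitted maximal effect; plate controls were no compound for no effect and no enzyme for full effect; nearly all actives have a fitted effect of over 20% in size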
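20 mM phosphate pH 7.0 + 0.01% (detergent screen) or 0.0001% Triton X-100; 5.3 nM AmpC reagent; cpd preinc 15 min RT; nitrocefin (800 uM stock) to start; A480 q20 s × 4 min; Activity was normalised to no-enzyme and no-compound control wells.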
Active calls of the source: *; ? = inconclusive; · = no result shown; [ ] = another dose, or the depositor's remark. This is one part of a sample in which hits are shown more often than they occur. Unless noted, the call rests on the fitted dose curve; in most records, active means well fitted curve in the direction sought with a large enough effect; inconclusive means small, poorly fitted or top-dose-only effect, or another doubt; inactive means no such curve, though single readings can be large; an effect the other way counts as inactive or inconclusive.

SMILES | Shiga inhibitor | AMA1 RON2 block | CHX counter | SARS PLP yeast | AmpC inh detg | AmpC inh no detg
N#Cc1nc(Cc2ccccc2)oc1NCc1ccccc1Cl | 41* | -26% | 48* | -27% | -5% | -13%
COCCn1c(C)cc(C(=O)CSc2ccc3ccccc3n2)c1C | 50* | -10% | 39* | -10% | -5% | 37%
CC(=O)c1cc(C(=O)NC2CCCc3c2cnn3-c2cc(C)cc(C)c2)[nH]n1 (centres undefined) | 35* | 12% | 29* | 4% | -8% | 27%
CN1CCc2nc(NC(=O)c3cccc(OC(F)F)c3)sc2C1 | 23 | 5% | 27* | 2% | -5% | -2%
O=C(Nc1ccc2ccccc2c1)c1cnccn1 | 85* | 45% | 29* | -6% | -11% | -7%
Cc1nccn1CCOc1ccccc1Cl | 10 | -2% | 2 | 5% | 5% | -4%
N#CCn1cc(/C=N/NC(=O)c2cc3c(ccc4ccccc43)o2)c2ccccc21 | -4 | 17% | 7 | 1% | -7% | -3%
O=C(Nc1ccc(S(=O)(=O)Nc2ncccn2)cc1)c1ccccc1 | 17 | 8% | -4 | -12% | ? | -9%
CCOc1ccc(C2=NNC(c3cccs3)=Nc3ccc(OC)cc32)cc1OCC | 52* | 5% | 27* | 5% | ? | 3%
CN(C)CCCN1C(=O)c2cccc3c(Br)ccc(c23)C1=O | 42 | -15% | 13 | -1% | -3% | 33%
CCCCNC(=O)C1CCN(Cc2ccc(OCc3ccccc3)cc2)CC1 | 63* | -2% | 26* | -1% | ? | 51%
CN(C(=O)Cc1ccccc1OC(=O)c1ccccc1)c1ccccc1I | -7 | · | -2 | · | · | ·
COc1ccc(NC(=O)c2ccco2)c([N+](=O)[O-])c1 | 35* | -29% | 20* | -11% | 0% | -11%
COc1ccc(CNC(=O)c2ccc(C)cc2)cc1 | 39* | · | 24 | · | · | ·
COc1cccc2sc(NC(=O)c3ccc(Br)s3)nc12 | 72 | 0% | 32* | -6% | -4% | -43%
C[C@]12CC[C@H]3C(=CCc4cc(O)ccc43)[C@@H]1CCC2=O | 34 | 0% | 16* | -16% | -4% | -38%
Cc1onc(-c2c(F)cccc2Cl)c1C(=O)Nc1sc2c(c1C#N)CCC(C(C)(C)C)C2 (centres undefined) | -19 | -23% | -2 | -10% | 4% | -40%
CC1Cc2ccccc2N1C(=O)CO/N=C/c1ccc(OC(F)F)cc1 (centres undefined) | 11 | -8% | -3 | -22% | 0% | 1%
Cc1ccc(C)c2[nH]c(=O)c(CCNC(=O)c3ccc(S(=O)(=O)N(C)C)cc3)cc12 | 11 | -6% | -3 | 25% | -15% | 2.8µM*
CCCNC(=O)c1c(N)n(-c2cc(OC)cc(OC)c2)c2nc3ccccc3nc12 | 0 | 32% | -2 | 1% | -11% | 41%
CC1CCN(C(=O)COC(=O)c2ccccc2C(=O)c2ccccc2)CC1 | · | 9% | · | -2% | · | 3%
COc1ccc(S(=O)(=O)NCc2ccco2)cc1NC(=O)c1ccccc1 | 65* | -17% | 47* | 4% | 2% | -13%
Cc1ccc(NC(=O)c2nnn(-c3cccc(C(F)(F)F)c3)c2N)cc1 | 54 | -10% | -2 | 2% | -3% | -27%
C=C(C)COc1ccc2c(C)c(CCC(=O)NC3CC3)c(=O)oc2c1 | 19 | -13% | 22* | -5% | -1% | 24%
O=S(=O)(c1ccc(F)cc1)N1CCCNCC1 | -2 | -4% | -3 | 1% | 0% | -15%
SMILES | Shiga inhibitor | AMA1 RON2 block | CHX counter | SARS PLP yeast | AmpC inh detg | AmpC inh no detg
COc1ccc(/C=C/c2nnc(NC(=O)CC(C)C)s2)cc1 | 30 | 8% | -2 | 0% | 0% | -1%
O=C(O)CNS(=O)(=O)c1cccc(Cl)c1 | 3 | 6% | -2 | -1% | -3% | -14%
Cc1cc2oc(=O)cc(CN3CCC(C)CC3)c2cc1Cl | -11 | -2% | 1 | -2% | -14% | -22%
Cc1ccccc1C(=O)NNC(=S)Nc1cccc(C(F)(F)F)c1 | 27 | 77% | 28* | 20% | -4% | -21%
O=C(CN(C(=O)c1ccc(Cl)cc1Cl)N1C(=O)C2C3C=CC(C3)C2C1=O)c1ccc(F)cc1 (centres undefined) | · | -14% | · | · | · | ·
O=C(Nc1ccc(Cl)cc1)C1=Cc2ccccc2OC1 | 68* | 7% | 83* | -20% | -13% | -39%
CCC1(c2ccc(F)cc2)NC(=O)N(CC(=O)Nc2cccc(S(=O)(=O)N3CCCC3)c2)C1=O (centres undefined) | · | 5% | · | · | · | ·
O=C(Nc1ccc2c(c1)OCCO2)c1ccccn1 | 31 | 14% | 12* | -13% | 2% | -14%
COc1ccc(S(=O)(=O)Nc2ccccc2OC)cc1NC(=O)c1cc2ccccc2oc1=O | 148* | 9%[11.6 µM] | 38* | 22% | -8% | -13%
Cc1nn(C)c(=O)n1-c1ccccc1 | -14 | -7% | -3 | -7% | -12% | 56%
COC(=O)c1ccc(COc2ccccc2/C=N/O)o1 | 31 | -6% | 6 | -1% | -3% | -18%
C=CCn1c(O)c(N=NC(=O)OCC)c2ccccc21 | -5 | -4%[2.32 µM] | 2 | -6% | ? | -31%
Cc1c(C(=O)N/N=C/c2ccc(N3CCOCC3)cc2)nc2ccccn12 | -3 | 21% | -9 | 2% | 1% | 6%
O=C(c1ccc2c(=O)n3c(nc2c1)CCCCC3)N1CCN(c2cccc(Cl)c2)CC1 | 17 | -8% | -1 | -7% | ? | 287%
CCOc1ccc(NC(=O)CN(C)C(=O)c2ccc(-c3ccc(C(C)=O)cc3)o2)cc1OCC | · | 3% | · | 0% | -10% | 138%
O=C(Cn1c(=O)ccc2cc(S(=O)(=O)N3CCCC3)ccc21)NCc1ccc(Cl)cc1 | · | · | · | · | 1% | ·
COc1ccccc1-c1c(C(F)(F)F)oc2cc(OS(C)(=O)=O)ccc2c1=O | 39 | 0% | 25* | 9% | ? | 48%
O=C(Cc1ccccc1)Nc1ccccc1C(=O)O | 76* | 3% | 35* | 5% | 0% | -6%
COc1ccccc1CNc1ccc(-c2nc(-c3ccco3)no2)cc1[N+](=O)[O-] | · | · | · | · | 15% | ·
O=C(NCCOc1ccc(Cl)cc1)c1ccc2ccccc2n1 | 33 | 27% | 9.3* | -2% | 8% | 12%
CN1CC(C(=O)c2ccc(Cl)cc2)C(c2ccc(N(C)C)cc2)C1 (centres undefined) | 29 | ? | 21 | -1% | 7% | 54%
